Assay outcomes (PubChem)
OTUD3 inh: inhibitors of human OTUD3 deubiquitinase; inhibition, % at 25 µM; purified OTUD3, Ub-rhodamine fluorescence, 2 h; 47,000 tested, 0.7% active
USP28 block: blocks human USP28 ubiquitin-rhodamine cleavage; Q96RU2; purified USP28, Ub-rhodamine cleavage fluorescence, 30 min; inhibition, % at 25 µM; 47,000 tested, 3% active; AID 1645857
* marks the source's active call; other numbers are inactive results; nt = not tested or not shown. Only some compounds are listed: those with a hit (about 3.4% of all), similar ones and a draw of the others. No stated cut-off is given here; in the data, active means inhibition above about 30%; inactive means the rest.

SMILES	OTUD3 inh	USP28 block
Nc1nc(N2CCCC2)ncc1C(=O)NCc1ccccc1	-1	6
COc1cccc(CNC(=O)[C@H](C)N2C(=O)N3CCc4c([nH]c5ccc(OC)cc45)[C@@]3(C)C2=O)c1	7	1
Cc1ccccc1C(=O)Nc1cccc(SC(C(=O)Nc2ccc(O)c(C(=O)O)c2)c2ccccc2)c1 (stereo unspecified)	11	15
CCCn1c2ccccc2n2cc(-c3ccc(-c4ccccc4)cc3)nc12	9	17
COc1cc(NC(=O)Cn2c(=O)n(-c3ccc(CC(=O)NC4CCCC4)cc3)c(=O)c3ccccc32)cc(OC)c1	43*	44*
COc1ccc(CCC(=O)Nc2cc(F)c3nc(N4CCOCC4)ccc3c2)cc1	-18	14
CCN1C(SCC(=O)Nc2ccccc2Cl)=NS(=O)(=O)c2ccccc21	6	-2
Cc1cc(N2CCCCC2)nc2ccc(NC(=O)c3ccncc3)cc12	-24	38*
O=C(Oc1ccc(-c2ccccc2)c(F)c1)c1ccco1	4	1
COc1ccc(CNc2nc3nc(CN4CCc5ccccc5C4)cc(=O)n3[nH]2)cc1	8	17
COc1ccccc1CNS(=O)(=O)c1ccc(-c2cc(C)no2)s1	-1	6
CCOc1ccccc1CNC(=O)c1cc2c(=O)n(C)ccc2n1C	8	14
COc1ccc(OC)c(C2CCCN2Cc2nc(N)nc(Nc3ccccc3)n2)c1 (stereo unspecified)	-56	-53
COc1ccc(C2(C(=O)N3CCC4(CC3)CC(Oc3ccccc3F)CO4)CCOCC2)cc1 (stereo unspecified)	1	2
O=C1C/C(=C\c2ccc3c(c2)OCO3)Cc2ccccc21	12	30*
Cc1ccc(CC(=O)Nc2ccc3c(c2)CCC(=O)N3)cc1	-17	-15
O=C(COc1nsnc1N1CCOCC1)Nc1ccc(F)cc1F	-6	-17
COc1ccc(NS(=O)(=O)c2cc(NC(=O)COc3ccccc3)ccc2N2CCCCC2)cc1	1	6
CCCc1cc(=O)n2[nH]c(-c3ccccc3)cc2n1	-7	-9
Cc1ccc(C(=O)Nc2c(C(=O)N3CCN(c4ccccc4)CC3)[nH]c3ccccc23)cc1	46*	13
Cc1cc(C)nc(N2CCC(N(CC3CC3)C(=O)c3cccnc3)CC2)n1	-76	-99
COC(=O)c1cc(NC(=O)Nc2ccc(OC(F)(F)F)cc2)ccc1N1CCOCC1	-10	32*
Cc1ccc(S(=O)(=O)N(CC(=O)Nc2ccc(C(C)C)cc2)C2CCCCC2)cc1	-1	3
Cn1cccc1C1CCCCCN1C(=O)C1CC1 (stereo unspecified)	9	12
COc1ccc(/C=C/C(=O)N2CCc3ccccc32)cc1S(=O)(=O)N1CCOCC1	54*	4
SMILES	OTUD3 inh	USP28 block
COC(=O)c1cc2c(ccn2-c2ccc(F)cc2)n1CC(=O)NC1CCCCC1	14	6
O=C(COC(=O)CCc1ccc(S(=O)(=O)N2CCOCC2)cc1)Nc1ccc2c(c1)OCCO2	9	65*
CCCOC(=O)c1cc(NC(=O)c2ccc(OCC)c(Cl)c2)ccc1N1CCOCC1	-2	49*
O=C(Nc1cccc(F)c1)N1CCN(c2cc(-c3ccncc3)[nH]n2)CC1	0	8
CC(C)Oc1ccc(CSc2ncnc3c2sc2nc(N4CCOCC4)c4c(c23)CC(C)(C)OC4)cc1	-5	-5
Cc1ccc(CN2C(=O)COc3ccccc3C2=O)cc1	15	39*
NS(=O)(=O)c1ccc(NC(=O)COC(=O)c2sc3cc(F)ccc3c2Cl)cc1	15	34*
O=c1ccc(-c2cc3ccccc3o2)cn1Cc1ccccc1-c1ccccc1	46*	62*
Cc1cccc(-n2c(C)c(C)c3c(=N)n(Cc4ccccc4)cnc32)n1	-8	-1
Cc1ccc(NC(=O)CSc2ccc(-c3sc(C)nc3C)nn2)c(C)c1	-6	-6
O=C(CN1CCCCC1)Nc1nc(-c2ccc3c(c2)CCN3C(=O)C2CC2)cs1	11	15
CCS(=O)(=O)N1CCCC(c2nc(N3CCOCC3)ncc2-c2cccnc2)C1 (stereo unspecified)	0	-12
O=C1COc2ccccc2C/C=C/CC2(CCN(C(=O)c3n[nH]c4c3CCC4)CC2)CN1	-27	-24
CCOc1ccc(CNC(=O)CCn2cnc3ccccc3c2=O)cc1	4	-5
CCCc1nc2sc3c(NCCN4CCOCC4)ncnc3c2c2c1CCC2	-2	80*
O=C(Cn1c(=O)n(-c2ccc(CC(=O)NC3CCCC3)cc2)c(=O)c2ccccc21)Nc1ccccc1[N+](=O)[O-]	29	14
CN(C)Cc1ccc(C(=O)Nc2ccc(-c3nccs3)cc2)cc1	-7	88*
CNc1nc2c(c(=O)n1C)CCN(C(=O)Nc1ccc(Cl)cc1Cl)C2	-11	-5
c1cnc(-c2nc(-c3ccc(-c4csc(C5CC5)n4)cc3)no2)cn1	-54	-55
CCS(=O)(=O)N1CCC(c2c(C)n(Cc3cccc(OC)c3)c3ccccc23)CC1	-53	-75
O=C(c1ccccc1F)N1CCC(Nc2ncnc3c2CCC3)CC1	-4	-6
O=C(COc1ccc2c3c(c(=O)oc2c1)CCC3)NCC(=O)N1CC[C@@]2(O)CCCC[C@H]2C1	10	10
CN(C)C(=O)N1CCC(c2nc3ccc(-c4cccc(F)c4)cn3n2)CC1	-4	1
